Out of some 220,000 compounds screened, about 910 (0.41%) were called active. This excerpt belongs to a sample that is enriched for actives. Results with a measured potency or affinity are listed apart. Values without a mark were called inactive.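 The calls were made as follows: active = primary inhibition above the hit cutoff, then over 50% inhibition at one or more dose response concentrations (cut at about 23% in these data, passing the limit was not always enough); inconclusive = conflicting primary data, or primary hits not chosen for dose response; inactive = low primary inhibition, or under 50% at every dose.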

The target in this test is Aminopeptidase N (Plasmodium falciparum (isolate 3D7)) (UniProt O96935). The test can be described thus: P. falciparum M1AAP inhibitors, biochemical, fluorogenic H-Leu-NHMec substrate, 1536-well (AID 1445).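 Also: plate controls were DMSO full reaction for no effect and no enzyme background for full effect.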 Conditions: recombinant M1AAP, H-Leu-NHMec fluorogenic kinetic assay; at 30 µM, stronger effect = higher value unless noted.
Aminopeptidase N (Plasmodium falciparum (isolate 3D7)), sequence (O96935 whole entry, looked up): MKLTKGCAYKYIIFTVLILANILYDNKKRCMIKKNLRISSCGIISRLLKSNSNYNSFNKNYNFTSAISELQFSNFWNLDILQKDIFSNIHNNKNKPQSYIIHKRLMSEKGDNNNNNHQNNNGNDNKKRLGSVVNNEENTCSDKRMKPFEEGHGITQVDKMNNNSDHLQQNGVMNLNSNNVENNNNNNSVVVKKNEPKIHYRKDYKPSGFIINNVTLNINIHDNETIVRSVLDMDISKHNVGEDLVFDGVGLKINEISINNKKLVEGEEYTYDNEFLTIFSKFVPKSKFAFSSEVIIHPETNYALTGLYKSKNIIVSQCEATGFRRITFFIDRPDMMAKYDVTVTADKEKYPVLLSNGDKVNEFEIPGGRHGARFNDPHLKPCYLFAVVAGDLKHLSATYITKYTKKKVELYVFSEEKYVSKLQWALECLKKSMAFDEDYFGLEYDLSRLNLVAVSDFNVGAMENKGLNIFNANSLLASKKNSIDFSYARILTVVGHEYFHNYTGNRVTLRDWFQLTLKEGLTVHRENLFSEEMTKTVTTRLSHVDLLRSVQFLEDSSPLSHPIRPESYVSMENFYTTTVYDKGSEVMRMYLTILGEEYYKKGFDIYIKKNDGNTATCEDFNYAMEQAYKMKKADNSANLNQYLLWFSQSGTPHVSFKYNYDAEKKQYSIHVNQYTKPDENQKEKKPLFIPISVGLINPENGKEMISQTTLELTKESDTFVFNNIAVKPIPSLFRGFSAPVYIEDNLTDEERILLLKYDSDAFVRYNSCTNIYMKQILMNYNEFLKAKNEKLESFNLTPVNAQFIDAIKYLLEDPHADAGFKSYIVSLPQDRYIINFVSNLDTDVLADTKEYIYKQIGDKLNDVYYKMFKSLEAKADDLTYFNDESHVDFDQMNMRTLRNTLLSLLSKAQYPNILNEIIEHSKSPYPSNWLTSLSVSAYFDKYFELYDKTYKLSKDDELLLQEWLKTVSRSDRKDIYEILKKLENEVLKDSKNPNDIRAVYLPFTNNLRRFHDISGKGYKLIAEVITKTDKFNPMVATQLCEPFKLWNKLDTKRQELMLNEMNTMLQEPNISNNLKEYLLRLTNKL
For orientation: inhibition means the relative decrease from the control value, in per cent. For `Cn1nnnc1Sc1c(Cl)cccc1[N+](=O)[O-]`, the inhibition is -3.63%.

Regarding `Cc1oc(C)c2c(=O)ccc3c(c12)OC(N)=C(C#N)C3c1ccccc1` (stereo not drawn), the inhibition was 12.5%.

As for `CCOC(=O)C1(C(F)(F)F)N=C(C(F)(F)F)Nc2cc(C)c(C)cc21` (stereo not drawn), the inhibition was 1.48%.

Regarding `O=C(Nc1ccccc1[N+](=O)[O-])c1cc2ccccc2nc1Cl`, the inhibition is 0.38%.

`C=CCNC(NC(=O)c1ccccc1)(C(=O)OCC)C(F)(F)F` (stereo not drawn): the inhibition is -7.27%.

`O=C(CCc1ccc(S(=O)(=O)N2CCOCC2)cc1)Nc1ccc(N2CCOCC2)cc1`: the inhibition was 3.54%.

Take `CC(C)CCNC(=O)CNC(=S)N(Cc1ccccc1)Cc1cccnc1`: the inhibition is -3.15%.

With `CC(=O)c1cc(-c2ccccc2)n(CC(=O)NC(C)(C)C)c1C`, the inhibition is 5.46%.

Regarding `Cc1ccc(S(=O)(=O)N(Cc2cc3cc4c(cc3[nH]c2=O)OCCO4)CC2CCCO2)cc1` (stereo not drawn), the inhibition was 8.8%.

Regarding `CCN(CC)CCN(C(=O)c1ccc(S(=O)(=O)N2CCCCC2)cc1)c1nc2cc3c(cc2s1)OCO3`, the inhibition is -2.92%.

With `CCOC(=O)c1sc2nc3c(SCCC#N)cc(C(=O)c4cc(F)ccc4O)cn3c(=O)c2c1C`, the inhibition was 2.71%.

On to `COc1ccc(C2CC(c3ccc4ccccc4c3)=NN2C(=O)COC(=O)C2CCC(=O)N2)cc1` (stereo not drawn), for which the inhibition is 2.25%.

With `Nc1ccccc1SCc1ccccc1Cl`, the inhibition is 1.31%.

On to `CC(C)C(C)(C#N)NC(=O)CSc1nc2scc(-c3ccco3)c2c(=O)n1-c1ccccc1` (stereo not drawn), for which the inhibition is 24.4% (active).

Consider `Cc1ccsc1C1NC(=O)c2c(sc3c2CCN(C)C3)N1` (stereo not drawn), for which the inhibition is 25.9% (active).

Regarding `CC1CCc2nc3ccc(S(=O)(=O)N4CCC(C(=O)N5CCCCCC5)CC4)cc3c(C(=O)O)c2C1` (stereo not drawn), the inhibition is 13.6%.

Consider `COc1ccc(OC)c(CN2CCC(C(=O)N(C)CCc3ccc(OC)c(OC)c3)CC2)c1`, for which the inhibition was 6.02%.

Consider `Cn1c(=O)n(C)c2cc(NS(=O)(=O)c3cccs3)ccc21`, for which the inhibition was 5.68%.

As for `N#C/C(=C/c1ccncc1)c1nc2ccccc2s1`, the inhibition was -2.18%.

As to `Cc1nc2c(c(=O)c3ccccc3n2C)c(=O)n1C1CCCCCC1`, the inhibition is -1.82%.

With `Cc1c(O)c(CN2CCCC2)cc2c1oc(=O)c1ccccc12`, the inhibition is 11.4%.

As for `CC(=O)Nc1ccc(-c2nnc(SCC(=O)Nc3ccc4c(c3)oc3ccccc34)n2C)cc1`, the inhibition is 8.23%.

Consider `O=C(c1ccccc1F)N1CCN=C1c1ccccc1`, for which the inhibition is 6.9%.

As to `O=C(O)c1ccccc1-c1ccc(/C=C/c2cc(C(F)(F)F)[nH]c(=O)n2)o1`, the inhibition was 15.6%.

For `c1ccc(CSCc2cn3ccccc3n2)cc1`, the inhibition was -5.43%.

For the molecule `NC(=O)N/N=C/c1cc(Br)ccc1OC(=O)c1ccccc1`, the inhibition was 6.38%.

`FC(F)C(F)(F)C1=CC(c2cccs2)=NCCN1`: the inhibition was 6.95%.

As for `O=C(NCCCc1ccccc1)C1CC(=O)N(c2ccc3c(c2)OCCO3)C1` (stereo not drawn), the inhibition was 2.32%.

For the origin of these results see PubChem BioAssay AID1445 (SRMLSC, 2008).
